Experimental data published in PubChem BioAssay AID488841 (Sanford-Burnham Center for Chemical Genomics, 2010).
About 380 (27%) of roughly 1,400 compounds were called active.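 The calls were made as follows: active = mean inhibition above 50% across duplicate retests at 10 µM; inactive = the rest.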 This is one part of the list.

Assay: yeast NALP1 reporter signal suppression – S. cerevisiae, luminescence, single concentration, NALP1 inhibitor project, confirmation (AID 488841);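 also: plate controls were DMSO in galactose medium for no effect and cells in plain SD medium for full effect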
Settings: S. cerevisiae NALP1/ASC/Caspase-1 reporter, beta-gal luminescence; at 10 µM; stronger effect = higher value

inhibition, inactive:
COc1ccc(C(=O)Nc2ccc(S(=O)(=O)Nc3nccc(C)n3)cc2)cc1OC 31.2%
COC(=O)c1c(NC(NC(=O)C(C)C)C(Cl)(Cl)Cl)sc2c1CCC2 (centres undefined) 21%
C/C(=N/NC(=O)c1nnn(-c2nonc2N)c1COc1ccccc1)c1ccc(O)cc1 22.6%
O=C(Nc1nc(-c2ccncc2)cs1)c1ccc(S(=O)(=O)N2CCOCC2)cc1 28.9%
O=C(O)CCCCc1nc2ccccc2s1 14.6%
CCOC(=O)C1=NN(C(=O)c2ccc(C)cc2)C(O)(c2ccc(Cl)cc2)C1 (centres undefined) 45.7%
CCc1cccc(CC)c1NC(=S)NCCc1c(C)[nH]c2ccccc12 37.9%
CCSc1nnc(-c2ccncc2)n1Cc1ccccc1 35.8%
COc1ccc(CCn2c(C(C)C)nc3c(c(=O)c4ccccc4n3C)c2=O)cc1 25.9%
Cc1nc([N+](=O)[O-])c(Br)n1CC(=O)c1ccc(Cl)cc1 37.6%
COc1ccc(NC(=O)N2CCC(CO)(CC3CCCCO3)CC2)c(OC)c1 (centres undefined) 29.4%
CCCCC(CC(O)COCCC)c1n[nH]c(=S)n1-c1ccccc1 (centres undefined) 44.8%
Cc1cc2ccccn2c1C(C[N+](=O)[O-])c1ccc(N(C)C)cc1 (centres undefined) 31.1%
CC(C)CC(=O)c1c[nH]c(C(=O)NCc2cccs2)c1 22.6%
O=C(COc1ccc(Br)cc1Br)NC(=S)Nc1cccc(CO)c1 29.1%
CCCCOC(=O)Oc1ccc2c(=O)c(Oc3cc(C)cc(C)c3)coc2c1 45.8%
CN1c2ccccc2-c2nc3ccccc3n2C1c1cccs1 (centres undefined) 26.3%
CCCCN(Cc1ccccc1)C(=O)C1CCN(Cc2sccc2C)CC1 40.8%
COc1cccc(/C=N/NC(=O)CCc2c(C)n[nH]c2C)c1 25.8%
O=C(O)/C=C/C(=O)OC1CC2CCC1C2 (centres undefined) 24.1%
COc1ccccc1NC(=O)Nc1ccc2c(c1)nnn2C 18.6%
COc1ccc(CN2CCNC(=O)C2CC(=O)N(Cc2nccn2C)C(C)C)c(OC)c1 (centres undefined) 14.8%
CCn1c(SCC(=O)Nc2ccc3c(c2)OCO3)nnc1-c1cnccn1 36.9%
O=C(NCC1CCCO1)C(c1cccs1)N(Cc1cccs1)C(=O)Cn1nnc(-c2cccs2)n1 (centres undefined) 28.1%
Cc1ccsc1/C=N/n1c(-c2ccccn2)n[nH]c1=S 37.9%
O=C(/C=C/c1ccc(F)cc1)NCCc1ccc2c(c1)OCCO2 49.3%
CC1(C)CC(=O)C2=C(C1)OC(N)=C([N+](=O)[O-])C2c1cccs1 (centres undefined) 42.5%
Cc1cc(N2C(=O)C=CC2=O)c([N+](=O)[O-])cc1C 41.7%
Clc1ccc(OCCCNCc2ccccc2)c2ccccc12 49.3%
CN1/C(=C\C(=O)c2cccs2)C(C)(C)c2ccccc21 35.5%
Cc1cccc(C)c1OCCNC(=O)CCC(=O)c1ccccc1 33.9%
COc1ccc(C)cc1NC(=O)c1ccc(CN2CCN(c3ccccc3)CC2)cc1 47.2%
Cc1noc(C)c1S(=O)(=O)N1CCC(C(=O)N2CCC(N3CCCCC3)CC2)CC1 22.1%
OC(CSc1c(Cl)cccc1Cl)CN1CCN(c2ccccc2F)CC1 (centres undefined) 40.9%
CCCCCCCCCCOC(=O)Cn1c(COc2ccc(Cl)cc2)[n+](C)c2ccccc21 34%
NC(=O)C1(N2CCCCC2)CCN(Cc2nc(-c3cccs3)no2)CC1 37.5%
Cc1ccc(S(=O)(=O)NC2=NCN(CCOC(=O)c3ccc([N+](=O)[O-])cc3)CN2)cc1 22.2%
CSc1ccc(C(=O)C2CCCN(C(=O)c3ccc4c(c3)no[n+]4[O-])C2)cc1 (centres undefined) 18.6%
CCn1ncc([N+](=O)[O-])c1C(=O)Nc1ccc(C(=O)N2CCCCC2)cc1 32.5%
O=C1Cc2ccccc2C(=O)N1OCc1ccc(Cl)cc1Cl 26.8%
Cc1ccc(-c2csc3ncnc(Oc4cccc5ccc(C)nc45)c23)cc1 19.6%
O=C(NNC(=O)c1ccc(-c2ccccc2)cc1)Nc1ccc(F)cc1F 20.4%
Cc1cc(C)cc(NS(=O)(=O)c2ccc(NC(=S)NC(=O)c3ccc(Br)o3)cc2)c1 45.4%
CCOC(=O)C1CCCCN1Cc1ccc(F)c(Br)c1 (centres undefined) 31.7%
O=C(COc1ccccc1Cl)NCCC1=CCCCC1 38.7%
O=C(CON=C1c2ccccc2-c2ccccc21)NC12CC3CC(CC(C3)C1)C2 30.6%
Cn1cnc([N+](=O)[O-])c1S(=O)(=O)c1ccc(Cl)cc1 46.9%
COc1cccc(-c2nn(C)c3sc(C(=O)N4CCOCC4)cc23)c1 35.3%
C/C(=N/N=C1\SCC(=O)N1c1ccccc1)c1ccc(C)cc1 28.1%
FC(F)Oc1ccc(/C=N/c2c(-c3ccc(OC(F)F)cc3)nc3n2CCS3)cc1 31.2%
C=CCc1cc(Cl)ccc1OCCOCCNCCOC 41.8%
O=[N+]([O-])c1ccc(-c2ccn[nH]2)o1 39%
CNC(CC(=O)c1ccc([N+](=O)[O-])cc1)C(Cl)(Cl)Cl (centres undefined) 47.5%

inhibition, active:
O=C(NC(=S)Nc1cccnc1)c1cc2ccccc2o1 55.4%
Cc1ccc(C(=O)c2no[n+]([O-])c2C(=O)c2ccc(C)cc2)cc1 58.2%
COc1ccc(CCNCc2ccc(OCc3ccccc3)cc2)cc1 78.5%
COC(=O)c1sccc1NC(=O)c1csc(C)c1 54%
COCCN(CCOC)c1ncnc2c1cnn2-c1ccc(Cl)cc1 56.8%
Cc1ccc2sc(N(CCCN(C)C)C(=O)CCS(=O)(=O)c3ccccc3)nc2c1C 88.8%
Cc1cc(N/N=C/c2ccccc2)nc(NCc2ccccc2)n1 58.4%
COc1ccc(C(=O)NC(=S)Nc2ccccc2N2CCCCC2)cc1[N+](=O)[O-] 51.9%
CCC(C)c1ccc(OCCn2ccnc2)cc1 (centres undefined) 58.6%
O=C(CCc1nc2ccccc2s1)Nc1ccccc1 77.9%
O=C(Nc1ccc2nc3n(c(=O)c2c1)CCCC3)c1cc([N+](=O)[O-])ccc1F 64.8%
O=C(c1ccc(Br)s1)N1CCN(C/C=C/c2ccccc2)CC1 50.6%
CCOC(=O)c1c(NC2OC(=O)c3c2ccc(OC)c3OC)sc(C(=O)OC(C)(C)C)c1C (centres undefined) 57.5%
COc1ccc(CNc2cccc(F)c2)cc1Br 62%
COc1ccc2cc(C(C)c3nc4ccccc4c(=O)n3N)ccc2c1 (centres undefined) 53.1%
CC1CCN(c2nc(NCc3ccco3)nc(N)c2[N+](=O)[O-])CC1 67.3%
O=C(/C=C/c1ccccn1)c1ccc(Br)cc1O 67.5%
O=C(CCl)Nc1cc(-c2ccccc2)nn1-c1ccccc1 68.9%
COc1ccc(NC(=O)CC2Sc3ncnn3C2=O)cc1 (centres undefined) 59%
CC1=C/C(=N\OS(=O)(=O)c2ccccc2)C(C(C)C)=CC1=O 88.5%
CCOc1cc(CNCc2ccncc2)cc(Br)c1OCc1ccc(F)cc1 69.7%
